From PubChem BioAssay (NCI)
The panel holds about 83,000 compounds, 20% with a hit somewhere; the sample as a whole holds those more often.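 For each line, cells grew in 96-well plates with the test compound present at a single concentration for 48 hours.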 Active and inactive are the calls of the source.

Test system: HOP-62 NSCLC
Test: NCI-60 one-dose screen, 48 h (100 = growth as untreated, 0 = no growth, -100 = all killed)
Conditions: 10 µM unless noted
Experimental: Growth inhibition of the HOP-62 human Non-Small Cell Lung tumor cell line is measured as a screen for anti-cancer activity. Cells are grown in 96 well plates and exposed to the test compound for 48 hours. Compounds are tested at a single concentration, which is 10^-5 M for most compounds. The reported endpoint is percent growth (GI% or GIPRCNT), where numbers from 0 - 100% represent growth inhibition, and numbers from -100% - 0 represent cell death. For example, a value of 40 represents 60% growth inhibition. A value of 0 means no net growth occurred over the course of the experiment. A value of -40 indicates 40% of cells at the beginning of the experiment died by the end of the experiment. A value of -100 means all cells are dead at the end of the experiment.
NCI-60 Human Tumor Cell Lines Screen was performed using the standard one-dose NCI protocol, which is described in more detail at https://dtp.cancer.gov/discovery_development/nci-60/default.htm.
Compounds with GIPRCNT values below 10 were considered active. Activity score was based on GIPRCNT using the following formula: […]
Score is 0 for GIPRCNT values of 100 or above, 50 for GIPRCNT values of 0, and 100 for GIPRCNT values of -100.

Question: `CCCCCC(=O)Oc1ccc(/C(=C(\C)c2ccccc2)c2ccc(OCCN3CCCCC3)cc2)cc1` was tested. Which growth did it give?
Answer: Its growth is 87.7% (inactive).

Question: How did the growth turn out when `O=C(CCN1CCCC1)Nc1ccc2c(NCc3ccccc3)c3ccccc3nc2c1` was run?
Answer: The growth was -3.52% (active).

Question: How did the growth turn out when `C=C(C)[C@@H]1CC[C@]2(CN)CC[C@]3(C)[C@H](CC[C@@H]4[C@@]5(C)CCCNC(C)(C)[C@@H]5CC[C@]43C)[C@@H]12` was run?
Answer: Its growth is 21.2% (inactive).

Question: How did the growth turn out when `Cc1cc2cc3ccc(N(C)C)cc3nc2cc1N` was run?
Answer: Its growth is -39.1% (active).

Question: How did the growth turn out when `O=C(CCN1CCCC1)Nc1ccc2c(NCCc3ccccc3)c3ccccc3nc2c1` was run?
Answer: The growth was -9.1% (active).

Question: `Cc1ccc(C(=O)/C(=C\c2ccc([N+](=O)[O-])cc2)S(=O)Cc2ccc(F)cc2)cc1` (stereo not given) was tested. Which growth did it give?
Answer: The growth was 21.5% (inactive).

Question: Which growth does the source give for `N#C/C(=C\c1ccc([N+](=O)[O-])s1)c1nc2cc(Cl)ccc2s1` here?
Answer: The growth was 12.6% (inactive).

Question: How did the growth turn out when `NC(=O)Nc1ccc(-n2cnc3cc(-c4ccc(O)cc4)ccc32)cc1` was run?
Answer: The growth was 104% (inactive).

Question: Which growth does the source give for `COC1=CC(=O)c2ccccc2C1=O` here?
Answer: Its growth is 44.9% (inactive).

Question: With `CC(=O)OC[C@]12CC[C@@H](C(=O)CBr)[C@@H]1[C@H]1CC[C@@H]3[C@@]4(C)CC[C@H](OC(C)=O)C(C)(C)[C@@H]4CC[C@@]3(C)[C@]1(C)CC2` as the compound, how does the growth read?
Answer: The growth was 103% (inactive).

Question: How did the growth turn out when `O=C(NNc1nc2c(F)cccc2n2cccc12)c1cnccn1` was run?
Answer: Its growth is 30.2% (inactive).

Question: For `COc1cc2c(=O)n(CCCN(C)C)c3c4cc5c(cc4ccc3c2cc1OC)OCO5`, which growth is on record?
Answer: Its growth is 38% (inactive).

Question: For `CCN1C(=O)N(CC)C2Nn3c(s/c(=C\c4ccc(OC)cc4)c3=O)=NC21` (stereo not given), which growth is on record?
Answer: The growth was 55.8% (inactive).

Question: With `COc1cc2nc(-c3ccc(C(F)(F)F)cc3)cc(OCCCN3CCCC3)c2cc1OC` as the compound, how does the growth read?
Answer: Its growth is 63.6% (inactive).

Question: `COc1cc(CC(=O)n2ncc3ccc(N)cc32)cc(OC)c1OC` was tested. Which growth did it give?
Answer: The growth was 94.8% (inactive).

Question: `O=S(=O)(NCCNc1nccc(-c2c(-c3cccc(F)c3)nc3sccn23)n1)c1ccccc1` was tested. Which growth did it give?
Answer: The growth was 60.2% (inactive).

Question: With `CCOC(=O)c1ccc2c(c1)ncn2-c1ccc(NC(=O)Nc2cccc(C)c2)cc1` as the compound, how does the growth read?
Answer: The growth was 81.8% (inactive).

Question: `CC(=O)N1c2ccccc2NC2=C(C(=O)NC2(C)C)C1c1ccco1` (stereo not given) was tested. Which growth did it give?
Answer: The growth was 112% (inactive).

Question: Which growth does the source give for `Cc1nn(-c2ccccc2)c(Cl)c1/C=N\N=c1/sc2ccccc2n1C` here?
Answer: The growth was 93.1% (inactive).

Question: How did the growth turn out when `COc1cc2c(cc1OC)C(=O)/C(=C/c1cc(C)c(O)c(C)c1)S2` was run?
Answer: The growth was 39.4% (inactive).

Question: Which growth does the source give for `CN(CCN(C)c1ccc(C(=N)N)cc1)c1ccc(C(=N)N)cc1` here?
Answer: Its growth is 102% (inactive).

Question: With `CCN(CC)CCOc1ccc(NC(=O)C(C(C)C)N2C(=O)/C(=C/c3ccc(Br)cc3)SC2=S)cc1` (stereo not given) as the compound, how does the growth read?
Answer: The growth was 104% (inactive).

Question: `CC(=O)O[C@H]1Cc2c([nH]c3ccccc23)[C@@H](c2ccc(Cl)cc2)N1C(=O)CCNC(C)(C)C` was tested. Which growth did it give?
Answer: The growth was 69.1% (inactive).

Question: `CC(=O)CCC(=O)OCc1cc(=O)c(O)co1` was tested. Which growth did it give?
Answer: Its growth is 105% (inactive).

Question: `N#CC(C(=O)/C(=N/NC(=O)c1ccccc1O)C(C#N)c1ccccc1)c1ccccc1` (stereo not given) was tested. Which growth did it give?
Answer: Its growth is 30.8% (inactive).

Question: `N#CC1C(C#N)C(C(=O)c2ccc(Br)cc2)N2c3ccccc3C=CC12` (stereo not given) was tested. Which growth did it give?
Answer: The growth was 75.1% (inactive).

Question: For `C=C(C)[C@@H]1CC[C@]2(C(=O)N3CCN(C)CC3)CC[C@]3(C)[C@H](CC[C@@H]4[C@@]5(C)C/C(=C/c6cccnc6)C(=O)C(C)(C)[C@@H]5CC[C@]43C)[C@@H]12`, which growth is on record?
Answer: The growth was 88.4% (inactive).

Question: Which growth does the source give for `O=S(=O)(NCCNc1nccc(-c2c(-c3cccc(O)c3)nc3occn23)n1)c1ccc(C(F)(F)F)cc1` here?
Answer: The growth was 107% (inactive).

Question: For `O=C(CCN1CCCC1)c1ccc([N+](=O)[O-])cc1`, which growth is on record?
Answer: The growth was 98.2% (inactive).

Question: How did the growth turn out when `Cn1ccnc1C(=O)/C=C/c1ccc(CC(=O)Nc2ccc(F)cc2)cc1` was run?
Answer: Its growth is 18.4% (inactive).

Question: Which growth does the source give for `COc1ccc(/C=C(\C#N)n2nc3cccc(F)c3n2)cc1` here?
Answer: The growth was 105% (inactive).

Question: Which growth does the source give for `COc1cc(/C=C/C(=O)c2nc3cc(F)ccc3nc2C)cc(OC)c1OC` here?
Answer: The growth was 106% (inactive).

Question: How did the growth turn out when `O=S(=O)(NCCCNc1nccc(-c2c(-c3cccc(F)c3)nc3sccn23)n1)c1cccc(F)c1` was run?
Answer: The growth was 61.3% (inactive).

Question: For `Cn1cc(-c2csc(-c3c[nH]c4ccccc34)n2)c2ccnc(Cl)c21`, which growth is on record?
Answer: Its growth is 119% (inactive).

Question: With `O=Cc1ccc(-c2cn3ccnc3c(-c3ccc4ncn(Cc5ccccc5)c4c3)n2)cc1` as the compound, how does the growth read?
Answer: The growth was 76.2% (inactive).

Question: For `COCCCN1CC(O)=C(c2nc(-c3ccc(C)cc3)cs2)C1=N`, which growth is on record?
Answer: The growth was 91.6% (inactive).

Question: `C#Cc1cccc(NC(=O)Nc2cccc(NC(=O)CCl)c2)c1` was tested. Which growth did it give?
Answer: Its growth is 36.1% [8.25 µM] (inactive).

Question: How did the growth turn out when `CCOC(=O)/C(C#N)=C1/NNC(=Nc2cccnc2)S1` was run?
Answer: The growth was 90.8% (inactive).

Question: With `Cn1ccc2c1CC1CN(Cc3ccco3)C(=O)C1C2C(=O)O` (stereo not given) as the compound, how does the growth read?
Answer: The growth was 96.8% (inactive).

Question: Which growth does the source give for `O=C1c2ccc3c4c(ccc(c24)C(=O)N1CCCNCc1ccccc1)C(=O)N(CCCNCc1ccccc1)C3=O` here?
Answer: The growth was -38.5% (active).
